Assay outcomes: PubChem, National Center for Advancing Translational Sciences (NCATS)
Only some compounds are listed: those with a hit (about 6.7% of all), similar ones and a draw of the others.
PINK1 modulator: A Quantitative High throughput Screen to Identify Chemical Modulators of PINK1 Expression. Potency, µM (titrated, usually from 76.6 µM), without a hit: at the highest dose activation (PINK1 increase), most hits filed as activators. 0.2% of 410,000 active. PINK1 immunofluorescence, high-content cytometry, 24 h; active = well fitted activation curve with a large enough effect; inconclusive = small, poorly fitted or top-dose-only effect; cell line not stated here; note: % of control where 0% means no effect; nearly all actives have a fitted effect of over 65% in size
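PINK1 protein, normally rapidly degraded, was detected by immunofluorescence after 24 hour compound treatment of a stable cell line. Titration data (5 concentrations) came from laser-scanning cytometry, with CCCP-treated wells as controls.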
KB-V1 MDR tox: qHTS assay for MDR1-selective chemotherapeutics: Primary screen using the drug-selected MDR subline cells KB-V1; Potency, µM (highest dose often 46.1 µM), most hits filed as cytotoxic; KB-V1 MDR cells viability, CellTiter-Glo, 72 h; 3.4% of 400,000 active; note: % is set by controls: 0 for no effect and ±100 for the full control effect; nearly all actives have a fitted effect of over 60% in size
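Cytotoxicity toward P-gp-expressing KB-V1 cells was determined as loss of CellTiter-Glo luminescence after 72 h at 37 degrees C. Compounds were tested in quantitative HTS format across a concentration range, with curves fitted to normalized data.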
KB-3-1 tox: qHTS assay for MDR1-selective chemotherapeutics: Primary screen using the parental adenocarcinoma cell KB-3-1. KB-3-1 viability, CellTiter-Glo ATP luminescence, 72 h. Potency, µM (titrated, usually from 46.1 µM), usual class: cytotoxic. 1.4% of 400,000 active. AID 1347075, 2019; note: % is set by controls: 0 for no effect and ±100 for the full control effect; nearly all actives have a fitted effect of over 60% in size
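Parental KB-3-1 viability, qHTS format: 72 h compound exposure, 37 °C; CellTiter-Glo; media-only wells and DMSO plates as controls; concentration-effect fits on corrected data.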
SW480 rereplic: A quantitative high throughput screen for small molecules that induce DNA re-replication in SW480 colon adenocarcinoma cells; SW480 DNA re-replication, Hoechst DNA content imaging, 48 h; Potency, µM (titrated, usually from 46.1 µM), for the others: at the top dose re-replication activation, most hits filed as activators; 1.8% of 340,000 active; AID 624297, 2012; note: % of control where 0% means no effect; nearly all actives have a fitted effect of over 55% in size
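Cells (250 per well) received 23 nL compound or DMSO by pin tool and were kept 48 hr at 37 C, 5% CO2. Nuclei were then stained with Hoechst for 40 min and scanned for DNA content.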
MCF10A rereplic: A quantitative high throughput screen for small molecules that induce DNA re-replication in MCF 10a normal breast cells; MCF 10A DNA re-replication, Hoechst nuclear intensity, 48 h; Potency, µM (top dose mostly 46.1 µM), for inactives: at the highest dose activity, positive = re-replication, usual class: activators; 2.9% of 350,000 active; note: % of control where 0% means no effect; nearly all actives have a fitted effect of over 50% in size
* = called active by the depositor; i = inactive; ? = inconclusive; . = not tested or not shown; ! = a repeat was not active; [ ] = another dose, or the depositor's remark. Unless noted, calls come from the whole dose curve; as a rule, active = well fitted curve in the direction sought with a large enough effect; inconclusive = small, poorly fitted or top-dose-only effect, or another doubt; inactive = no such curve, though single readings can be large; an effect the other way counts as inactive or inconclusive. Potency is the fitted concentration of half-maximal effect.

SMILES	PINK1 modulator	KB-V1 MDR tox	KB-3-1 tox	SW480 rereplic	MCF10A rereplic
CSc1nnc2c3ccccc3n(CCc3ccccc3)c2n1	7%	i	9.2µM*	?	?
Cc1cc(C)c(C(=O)Nc2ccccc2)c(SCC(=O)Nc2ccc(Br)cc2C)n1	10%	i	i	.	.
Nc1nc(Nc2ccccc2)nc(NCc2ccco2)c1[N+](=O)[O-]	0%	16µM*	i	-5%	?
COc1ccc(CCNC(=O)C(=O)NCC2OCCN2S(=O)(=O)c2ccc(Cl)cc2)cc1OC (stereo not drawn)	0%	i	i	-5%	12%
CCc1ccc(NC(=O)Cn2c(=O)n(-c3ccc(Cl)c(Cl)c3)c(=O)c3c(C)c(C)sc32)cc1	3%	i	i	.	.
CCCCn1c(SCc2ccc(Cl)cc2)nc2c1c(=O)[nH]c(=O)n2C	3%	?	i	-6%	?
Oc1ccccc1N=Nc1ccccc1O	2%	?	7.3µM*	?	19%
Cc1ccc(NC(=O)C2CCCN(S(=O)(=O)c3ccc4c(c3)CCCC(=O)N4)C2)cc1Cl (stereo not drawn)	-1%	?	i	.	.
CN(C(=O)COc1ccccc1C(=O)NCCc1ccccc1)c1ccccc1	5%	5.2µM*	i	2%	18%
O=C(Nc1ccc2c(c1)CCC2)c1cccc(OC(F)F)c1	3%	i	i	4%	0%
Cc1ccccc1-c1nc(CN2CCC(C(=O)NCCCN3CCCC(C)C3)CC2)c(C)o1 (stereo not drawn)	5%	i	i	21µM*	7%
Cc1ccccc1-c1nc(S(=O)(=O)c2ccc(Cl)cc2)c(NCCN2CCOCC2)o1	?	i	i	?	21µM*
C=CCNC(=O)C(=O)Nc1ccc2c(c1)N(S(=O)(=O)c1cccs1)CCC2	6%	23µM*	?	?	?
CCOc1ccccc1CNC(=O)c1ccc2c(c1)N(Cc1ccc(C)cc1)CCS2	1%	.	.	.	.
CCc1c(C)sc(NC(=O)c2cc(-c3cccc(Cl)c3)on2)c1C#N	2%	.	.	.	.
CCCCN(CC)C(=O)Cc1ccccc1OC	-3%	?	i	1%	14%
Cc1ccccc1NC(=O)CSc1cn(CC(=O)N(C(C)C)C(C)C)c2ccccc12	3%	.	.	.	.
COc1cccc(C(=O)N=c2sc3cc(S(C)(=O)=O)ccc3n2C)c1	15%	i	i	6.5µM*	1%
c1ccc(-c2cn3c4c(sc3n2)CCCC4)cc1	3%	?	?	?	21µM*!
CCc1ccccc1Nc1sc(C(=O)c2ccccc2)c(N)c1S(=O)(=O)c1ccccc1	-1%	i	i	.	.
CCC(C)N(C(=O)CSc1nc(-c2cccs2)nc2ccccc12)C1CCS(=O)(=O)C1 (stereo not drawn)	-2%	1.5µM*	i	?	?
Cc1ccccc1OCc1nnc(SCC(=O)NCc2ccccc2)n1C	-1%	i	i	-6%	?
Nc1nc2ccc(-c3nc4ccccc4o3)cc2s1	-1%	1µM*	5.8µM*	1%	?
CCN(C(=O)Cn1nc(Cc2cccnc2)c2ccccc2c1=O)c1ccccc1F	0%	.	.	.	.
CC(C)c1ccc(/C=c2\sc3n(c2=O)C(N)=C(C#N)C(c2ccc(C(C)C)cc2)C=3C(N)=O)cc1 (stereo not drawn)	4%	i	?	?	1.3µM*
SMILES	PINK1 modulator	KB-V1 MDR tox	KB-3-1 tox	SW480 rereplic	MCF10A rereplic
COc1ccc(S(=O)(=O)Nc2cc3c(cc2C(C)=O)OCO3)cc1	4%	?	7.3µM*	?	18µM*
CCN(CC)c1ccc(NC(=O)c2ccccc2Br)cc1S(=O)(=O)Nc1ccccc1OC	1%	?	i	0%	10%
O=C(CSc1ncccn1)Nc1ncc(C(F)(F)F)cc1Cl	6%	i	i	-61%	2.1µM*
CCOC(=O)C1(CCc2ccccc2)CCN(C(=O)c2cccc(C)n2)CC1	0%	i	i	10%	1%
COc1ccc(-c2sc3cc(OC)c(OC)cc3c2C#CCO)cc1	7%	i	i	3.3µM*	7%
COCCN1CCN(C(=O)c2cnn(-c3nccc(-c4ccco4)n3)c2C2CC2)CC1	0%	.	.	.	.
CS(=O)(=O)N(CC(=O)N1CCN(Cc2ccccc2)CC1)C1CCCCC1	3%	i	i	-2%	-12%
CCCc1nn(C)c(C(=O)Nc2cccc(CC)c2)c1Cl	8%	18µM*	i	-12%	?
CCC1(OC(=O)CN(C)C)C(=O)OCc2c1cc1n(c2=O)Cc2cc3c(N)cccc3nc2-1 (stereo not drawn)	-4%	2.9µM*	?	?	18%
O=C(Nc1ccc(Cl)c([N+](=O)[O-])c1)C(Sc1ccccc1)c1ccccc1 (stereo not drawn)	15%	?	26µM*	13%	?
Cc1ccc2oc(-c3cccc(NC(=O)c4ccc(N5CCC(C)CC5)c([N+](=O)[O-])c4)c3)nc2c1	0%	i	i	.	.
Nc1cc(=O)[nH]c(SCC(=O)Nc2ccc(N3CCCCC3)cc2)n1	1%	?	i	-15%	4%
COc1cccc(CNc2ccc(F)c(Cl)c2)c1O	0%[38.3 µM]	i	i	-1%	?
CCOC(=O)C1=C(C)NC(=O)NC1c1ccc(N2CCC(c3ccccc3)=N2)cc1 (stereo not drawn)	-2%	i	i	23µM*	?
CN(C)C(=O)/C(C#N)=C\c1cc(Br)c(Sc2ccc(Cl)cc2)o1	5%	16µM*	i	2%	4%
O=c1c2ccccc2c(=O)n(-c2ccccc2)n1CCCCBr	-1%	i	i	-2%	7.3µM*
CC/C(=C\c1oc2cc3ccccc3cc2[n+]1CC)Nc1ccccc1	?	21µM*	i	18µM*	23µM*
CCN=c1scc(-c2cccs2)n1/N=C/c1cc(OC)ccc1O	4%	?	18µM*	?	5.8µM*
COc1cccc(N2CCN(C(=O)CC(NC(=O)c3ccccc3)c3ccccc3)CC2)c1 (stereo not drawn)	2%	i	i	2%	13%
COc1ccc(OC)c(N/C=C/C(=C(C#N)C#N)N(C)C)c1	11%	i	16µM*	0%	10%
Cc1ccc(C(=O)c2cnc3ccccc3c2-c2ccccc2)cc1	0%	16µM*	i	18%	?
COc1ccccc1-c1nnc(SCC(=O)Nc2oc(C)c3c(C)n[nH]c(=O)c23)n1C	0%	i	i	1%	10%
O=C(Nc1nc2ccc(F)cc2s1)C1=COCCO1	0%	12µM*	?	-5%	0%
O=C(c1ccc(Cl)cc1)N1CCCCC1CCN1CCOCC1 (stereo not drawn)	0%	.	.	.	.
Cc1ccccc1Nc1nc(N)nc(COC(=O)c2cccc(S(=O)(=O)N(C)C)c2)n1	3%	18µM*	i	2%	?
